Screening results (PubChem BioAssay)
Shown are actives, neighbours in structure and some others; about 19% of the full set was active somewhere.
HT1080 IDH1KD tx = kills HT-1080 cells with IDH1 knockdown | Potency, µM (highest dose often 46.1 µM), usual class: cytotoxic | HT-1080 IDH1 knockdown viability, ATP luminescence, 48 h | AID 686971 | 2% of 360,000 active
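Assay cells: HT-1080 with IDH1 knockdown, 750 per well, RPMI/5% FBS. Exposure: 48 h at 37 °C following 2 h pre-incubation. Read: CellTiter-Glo luminescence; fitted concentration-response, curve class assigned.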
DT40 TDP1 no CPT = qHTS for Inhibitors of human tyrosyl-DNA phosphodiesterase 1 (TDP1): qHTS in cells in absence of CPT | 15% of 420,000 active | Potency, µM (top dose mostly 46.2 µM), actives largely listed as inhibitors | DT40 Tdp1-/- hTDP1 cells, no CPT, ATP luminescence, 48 h; note: nearly all actives have a fitted effect of over 55% in size
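Seeded 400 DT40-hTDP1 cells/well (vehicle DMSO, no 20 nM CPT); pinned compounds; ≥48 hr at 37 °C; CellTiter-Glo luminescence as viability measure.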
HT1080NT lethal = kills 2HG-producing HT-1080-NT fibrosarcoma cells; HT-1080-NT fibrosarcoma viability, CellTiter-Glo ATP luminescence, 48 h; Potency, µM (highest dose often 46.1 µM), usual class: cytotoxic; 1.6% of 360,000 active;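 note: NT is the 2HG producing partner of a matched IDH1 knockdown line; nearly all actives have a fitted effect of over 55% in size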
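Fibrosarcoma NT cells, 750 per well in 5% FBS RPMI, were exposed to compound for 48 hours. Viability: CellTiter-Glo luminescence.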
DT40 TDP1 CPT = DT40-hTDP1 cell growth loss with CPT; chicken DT40 Tdp1-/-;hTDP1 cells + 20 nM CPT, ATP luminescence, 48 h; Potency, µM (titrated, usually from 46.2 µM), hits mostly inhibitors; 12% of 420,000 active; note: nearly all actives have a fitted effect of over 55% in size
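Chicken DT40 Tdp1-/- cells complemented with human TDP1, 400 cells/well, exposed to compounds plus 20 nM camptothecin for at least 48 h at 37 C; viability read as ATP content by CellTiter-Glo luminescence.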
IL-1B inflam inh = inflammasome signaling inhibition, IL-1 beta readout; AID 743279; activity change, % at 57.5 µM; 4.7% of 360,000 active; THP-1 LPS/ATP IL-1B secretion, AlphaLISA, 16 h; stronger effect = lower value; in the data active = activity change below about -50%; inconclusive = mostly about -30% to -49%
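THP-1 cells pretreated 1 hr with compounds (up to 57.5 uM final), then stimulated with LPS (250 ng/mL final) plus ATP (1.25 mM final); secreted IL-1B measured by AlphaLISA after 16 hr, decreased signal indicating inhibition.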
A number is an active result; 0 = inactive; ? = inconclusive; - = no result shown; ! = not confirmed by another sample; [ ] = another dose, or the depositor's remark. Unless noted, calls come from the whole dose curve; as a rule, active = well fitted curve in the direction sought with a large enough effect; inconclusive = small, poorly fitted or top-dose-only effect, or another doubt; inactive = no such curve, though single readings can be large; an effect the other way counts as inactive or inconclusive.

SMILES	HT1080 IDH1KD tx	DT40 TDP1 no CPT	HT1080NT lethal	DT40 TDP1 CPT	IL-1B inflam inh
OC[C@H]1OC([S-])[C@H](O)[C@@H](O)[C@@H]1O.[Au+] (some centres undefined)	-	0	-	24µM	-
O=C(c1cccc2nccnc12)N1CCCC(Nc2ccc(F)c(F)c2)C1 (centres undefined)	0	0	0	0	0
NC(=O)c1ccc(=O)n(Cc2ccc(F)c(F)c2)c1	0	0	0	0	0
C#CCN1Cc2ccccc2Oc2cc(Br)ccc2S1(=O)=O	0	0	0	0	0
O=C(c1ccc2c(c1)OCCO2)N1CCN(Cc2ccccc2)CC1	0	0	0	0	?
CC(C)(C)NC(=O)CSc1nc2ccc(Nc3nc(N4CCOCC4)nc(N4CCOCC4)n3)cc2s1	?	6.51µM	?	13µM	0
COC(=O)C1N[C@@H]([C@@H](NC(=O)COc2ccccc2)C(=O)NCc2ccccc2)SC1(C)C (some centres undefined)	0	20µM!	0	?	0
O=c1c2c(-c3ccccc3)csc2ncn1/N=C/c1c2ccccc2cc2ccccc12	0	16.4µM	0	?	0
CC(C(=O)Nc1cc(Cl)cc(Cl)c1)N1CCCC1 (centres undefined)	0	0	0	0	0
c1ccc(NC2=NCCN2CCC2CCCCC2)cc1	0	?	0	23.1µM	0
Cc1ccc(COC(=O)c2cc(S(=O)(=O)N3CCCCC3)ccc2N2CCOCC2)cc1	0	26µM	0	?	0
c1ccc2c3n(nc2c1)CCCO3	0	0	0	0	0
CCC(=O)N1CCCC1(C)C(=O)Nc1cc(OC)ccc1OC (centres undefined)	0	0	0	0	0
Cc1c(Cl)cccc1-n1ncc(C(=O)Nc2ccc(Br)cc2F)c1C1CCNCC1	-	5.2µM	-	4.1µM	-
CN(Cc1ccccc1)c1ncnc(N)c1[N+](=O)[O-]	0	?	0	0	0
COc1cc(CCN2C(=O)c3cccc4cccc(c34)C2=O)c(S(=O)(=O)NCCO)cc1OC	0	?	0	?	-
COc1ccc(NC(=S)N(CCCN2CCC(C)CC2)Cc2cccs2)cc1Cl	?	18.4µM	?	25.9µM	?
CCOC(=O)C1=CCN(S(=O)(=O)c2ccc(F)cc2)C1c1cccc(Cl)c1 (centres undefined)	0	?	0	0	0
CCCCN(C(=O)c1ccccc1Br)C(c1ccc(OC)cc1)c1nc2ccccc2[nH]1 (centres undefined)	?	?	?	16.4µM	0
CN(Cc1ccccc1)C(=O)c1csc(COCCO)n1	0	0	?	0	0
Cc1ccccc1NC(=O)c1c2c(nc3ccccc13)C(=O)N(C1CCCCC1)C2	-	20.6µM	-	?	-
O=C(OCc1ccc(Cl)c(Cl)c1)c1ccc[nH]1	0	0	0	0	0
C=C(C(=O)c1ccccc1)C(C(=C)C(=O)c1ccccc1)c1ccc(OC)cc1	0	5.2µM	0	10µM	-61
NC(=O)COC(=O)CC12CC3CC(CC(Br)(C3)C1)C2	0	0	0	0	0
Cc1ccccc1OCCCCn1c(CO)nc2ccccc21	0	10.3µM	?	9.2µM	0
SMILES	HT1080 IDH1KD tx	DT40 TDP1 no CPT	HT1080NT lethal	DT40 TDP1 CPT	IL-1B inflam inh
COc1ccc2cc(C)c3nnc(SCC(=O)Nc4nc(-c5ccccc5)cs4)n3c2c1	0	4.6µM	0	?	0
Cc1cc(C)cc(NS(=O)(=O)CCCS(=O)(=O)Nc2cc(C)cc(C)c2)c1	21µM	?	?	?	-81
COc1ccc(C(=O)N2CCC3(CC2)NCCc2[nH]cnc23)cc1OC	0	0	0	0	0
COc1ccc(C(=O)CCN2CCN(c3ccccc3F)CC2)cc1	?	3.66µM	?	4.61µM	0
COc1ccc(C(C(=O)NC(C)(C)C)n2c(=O)c(-c3ccco3)nc3ccccc32)cc1 (centres undefined)	?	23µM	0	?	0
Cc1ccccc1-c1cc(C(=O)NCc2cccs2)nn1CC1CC(c2cccc([N+](=O)[O-])c2)=NO1 (centres undefined)	0	16µM	0	?	0
COc1ccccc1CN1CCC(n2cc(C(=O)N3CCCCC3)nn2)CC1	-	0	-	0	-
CCc1cccc(NC(=O)c2oc3ccc4c(c3c2C)C(=O)CC(C)(C)O4)c1	-	21µM	-	?	-
COC(=O)c1cccc(NC(=O)Cc2nc(-c3ccccc3)sc2-c2ccc(C)cc2)c1	0	18µM	0	?	0
O=C(N/N=C\c1ccccn1)c1cccc(C(=O)N/N=C\c2ccccn2)n1	0	?	0	0	0
Cc1oc(-c2ccc(Cl)cc2)nc1CN1CCC(C(=O)NCc2cccs2)CC1	?	?	20.6µM	?	-53.9
Cc1cccc(N2CCN(C(=O)c3cnn(-c4ccccc4Cl)c3C3CCN(C(=O)OC(C)(C)C)CC3)CC2C)c1 (centres undefined)	-	13µM	-	?	-
O=c1[nH]c(=S)[nH]c2c1[C@H](CCc1cccc(Cl)c1)O[C@H](C1CCCC1)C2	?	?	?	0	0
CCOc1ccc(CNC(=O)COc2cc(=O)n(C)c3ccccc23)cc1	-	?	-	0	-
COc1ccc(C/C(C)=N/NC(=S)Nc2ccc(Cl)cc2)cc1	0	12µM	0	15µM	0
CCOc1cc(-c2nc(-c3ccc(C)nc3OC)no2)cc(OCC)c1OCC	0	?	0	?	0
COc1ccc(C2=NS(=O)(=O)N(C)C(C(=O)NCc3cccs3)=C2)cc1OC	0	?	0	15µM	0
COC(=O)c1ccccc1NC(=O)CNc1cc(OC)c(OC)cc1C	0	18.4µM	0	?	0
CSCCC(NS(=O)(=O)c1ccc2c(c1)oc(=O)n2C)C(=O)N1CCN(c2cccc(Cl)c2)CC1 (centres undefined)	-	20.6µM	-	?	-
CCOC(=O)c1cccc(NC(=O)c2cc3sccc3n2C)c1	?	21µM	0	?	0
O=C(c1csc2ccccc12)N1CCCCCC1	0	18.4µM	0[9.24 µM]	20.6µM	0
O=C(Nc1ccc(NC(=O)c2ccc([N+](=O)[O-])o2)cc1Cl)c1ccco1	?	?	0	?	-
CC(C(=O)NCc1ccccc1Cl)n1ccc2cc(S(=O)(=O)N3CCCCC3)ccc21 (centres undefined)	-	16.4µM	-	16.4µM	-
CC(=O)OC[C@H]1O[C@@](COC(C)=O)(O[C@H]2O[C@H](COC(C)=O)[C@@H](OC(C)=O)[C@H](OC(C)=O)[C@H]2OC(C)=O)[C@@H](OC(C)=O)[C@@H]1OC(C)=O	-	0	-	0	-
CC1=C(C(=O)OC(C)C)C(c2cccs2)C(C(=O)OC(C)C)=C(C)N1	?	12µM	?	?	-73
Cc1ccc(-c2cc(C(=O)N/N=C/c3ccccc3O)n[nH]2)o1	?	5.17µM	?	5.17µM	0
O=S(=O)(Cc1c(F)cccc1Cl)c1ncn[nH]1	0	0	0	0	0
